Assay results taken from PubChem BioAssay (Tox21).
Results filed as inconclusive are left out. The source made the active and inactive calls. The call rests on the fitted dose curve; in most records, active means well fitted curve in the direction sought with a large enough effect in the repeat runs; inconclusive means weak or mixed curves; inactive means no such curve, though single readings can be large; an effect the other way counts as inactive or inconclusive.

Key:
[1] = A CellTox Green Cytotoxicity Assay to monitor cytotoxicity in HEK293 cells - 40 hour (AID 1224871); conditions: CellTox Green fluorescence; series mostly up to 76.8 µM; further: nearly all actives have a fitted effect of over 45% in size
Outline: (§1)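 Cytotoxicity was tracked continuously in HEK293 cells by a DNA-binding dye excluded from viable cells. Compounds were transferred in DMSO 5 h after seeding; fluorescence was recorded at intervals up to 40 h.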

[2] = qHTS RealTime-Glo MT Cell Viability Assay in HEK293 cells - 16 hour (AID 1224872); conditions: RealTime-Glo luminescence; series mostly up to 76.8 µM; further: nearly all actives have a fitted effect of over 50% in size; further: potency means the concentration at half of the fitted maximal effect
Outline: (§2)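 Reads taken at 0, 8, 16, 24, 32 and 40 h from the same wells. HEK293 cells (600/well) carried RealTime-Glo reagents from seeding, with compound added after a 5 h settle at 37 C.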

[3] = A CellTox Green Cytotoxicity Assay to monitor cytotoxicity in HEK293 cells - 24 hour (AID 1224875); conditions: CellTox Green fluorescence; series mostly up to 76.8 µM; further: nearly all actives have a fitted effect of over 45% in size
Outline: as §1

[4] = A CellTox Green Cytotoxicity Assay to monitor cytotoxicity in HepG2 cells - 16 hour (AID 1224876); conditions: CellTox Green fluorescence; series mostly up to 76.8 µM; further: nearly all actives have a fitted effect of over 45% in size
Outline: (§3)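 Real-time, homogeneous cytotoxicity readout: dead-cell DNA staining by CellTox Green in HepG2 monolayers, fluorescence measured at timed intervals up to 40 h of continuous compound exposure.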

[5] = A CellTox Green Cytotoxicity Assay to monitor cytotoxicity in HepG2 cells - 24 hour (AID 1224878); conditions: CellTox Green fluorescence; series mostly up to 76.8 µM; further: nearly all actives have a fitted effect of over 45% in size
Outline: as §3

[6] = A CellTox Green Cytotoxicity Assay to monitor cytotoxicity in HepG2 cells - 40 hour (AID 1224879); conditions: CellTox Green fluorescence; series mostly up to 76.8 µM; further: nearly all actives have a fitted effect of over 40% in size
Outline: as §3

[7] = qHTS RealTime-Glo MT Cell Viability Assay in HEK293 cells - 0 hour (AID 1224880); conditions: RealTime-Glo luminescence; series mostly up to 76.8 µM
Outline: (§4)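 Nonlytic bioluminescent viability monitoring. HEK293 at 600 cells/well with reagent; 5 h settle; compound transfer by pintool; plates held at 37 C and read at set time points.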

[8] = A CellTox Green Cytotoxicity Assay to monitor cytotoxicity in HEK293 cells - 32 hour (AID 1224881); conditions: CellTox Green fluorescence; series mostly up to 76.8 µM; further: nearly all actives have a fitted effect of over 40% in size
Outline: as §1

[9] = A CellTox Green Cytotoxicity Assay to monitor cytotoxicity in HepG2 cells - 0 hour (AID 1224882); conditions: CellTox Green fluorescence; series mostly up to 76.8 µM; further: nearly all actives have a fitted effect of over 35% in size
Outline: as §3

[10] = A CellTox Green Cytotoxicity Assay to monitor cytotoxicity in HepG2 cells - 32 hour (AID 1224883); conditions: CellTox Green fluorescence; series mostly up to 76.8 µM; further: nearly all actives have a fitted effect of over 50% in size
Outline: as §3

[11] = A CellTox Green Cytotoxicity Assay to monitor cytotoxicity in HEK293 cells - 8 hour (AID 1224884); conditions: CellTox Green fluorescence; series mostly up to 76.8 µM; further: nearly all actives have a fitted effect of over 35% in size
Outline: as §1

[12] = qHTS RealTime-Glo MT Cell Viability Assay in HEK293 cells - 8 hour (AID 1224887); conditions: RealTime-Glo luminescence; series mostly up to 76.8 µM; further: nearly all actives have a fitted effect of over 50% in size; further: potency means the concentration at half of the fitted maximal effect
Outline: as §4

[13] = A CellTox Green Cytotoxicity Assay to monitor cytotoxicity in HEK293 cells - 16 hour (AID 1224888); conditions: CellTox Green fluorescence; series mostly up to 76.8 µM; further: nearly all actives have a fitted effect of over 35% in size
Outline: as §1

[14] = qHTS RealTime-Glo MT Cell Viability Assay in HepG2 cells - 0 hour (AID 1224889); conditions: RealTime-Glo luminescence; series mostly up to 76.8 µM; further: nearly all actives have a fitted effect of over 50% in size
Outline: (§5)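 HepG2 suspension premixed with RealTime-Glo reagents is plated at 600 cells per well and left 5 h at 37 C/5% CO2. Compounds in DMSO then go in, and bioluminescence reflecting viable cell number is recorded over 40 h.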

[15] = A CellTox Green Cytotoxicity Assay to monitor cytotoxicity in HepG2 cells - 8 hour (AID 1224890); conditions: CellTox Green fluorescence; series mostly up to 76.8 µM; further: nearly all actives have a fitted effect of over 45% in size
Outline: as §3

[16] = qHTS RealTime-Glo MT Cell Viability Assay in HEK293 cells - 40 hour (AID 1224874); conditions: RealTime-Glo luminescence; max response: hits give low values; further: nearly all actives have a fitted effect of over 50% in size
Outline: as §4

[17] = qHTS RealTime-Glo MT Cell Viability Assay in HepG2 cells - 16 hour (AID 1224885); conditions: RealTime-Glo luminescence; series mostly up to 76.8 µM; further: nearly all actives have a fitted effect of over 50% in size
Outline: as §5

[18] = qHTS RealTime-Glo MT Cell Viability Assay in HEK293 cells - 24 hour (AID 1224886); conditions: RealTime-Glo luminescence; series mostly up to 76.8 µM
Outline: as §2

[19] = qHTS RealTime-Glo MT Cell Viability Assay in HepG2 cells - 8 hour (AID 1224873); conditions: RealTime-Glo luminescence; series mostly up to 76.8 µM; further: nearly all actives have a fitted effect of over 55% in size
Outline: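 Real-time viability: cells seeded at 600 per well together with NanoLuc and cell-permeant prosubstrate, compounds added after 5 h incubation. Luminescence tracked at 0, 8, 16, 24, 32 and 40 h of exposure.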

[20] = qHTS RealTime-Glo MT Cell Viability Assay in HepG2 cells - 32 hour (AID 1224877); conditions: RealTime-Glo luminescence; series mostly up to 76.8 µM; further: nearly all actives have a fitted effect of over 55% in size
Outline: as §5
On the % scale 0 is the no-effect control and ±100 the full control effect.

CC(C)N(C(=O)COc1nnc(C(F)(F)F)s1)c1ccc(F)cc1
active: Potency [2] 34.7 µM | Potency [12] 34.7 µM
inactive: Potency [1] | Potency [3] | Potency [4] | Potency [5] | Potency [6] | Potency [7] | Potency [8] | Potency [9] | Potency [10] | Potency [11] | Potency [13] | Potency [14] | Potency [15]

O=C(O)C(F)(F)C(F)(F)C(F)(F)C(F)(F)C(F)(F)C(F)(F)C(F)(F)C(F)(F)C(F)(F)C(F)(F)F
inactive: Potency [1] | Potency [2] | max response [16] 13.9% | Potency [3] | Potency [7] | Potency [8] | Potency [11] | Potency [17] | Potency [18] | Potency [12] | Potency [13]

O=[N+]([O-])c1ccc(F)c([N+](=O)[O-])c1
inactive: Potency [1] | Potency [19] | Potency [3] | Potency [4] | Potency [20] | Potency [5] | Potency [6] | Potency [7] | Potency [8] | Potency [9] | Potency [10] | Potency [11] | Potency [17] | Potency [13] | Potency [14] | Potency [15]

CCCC(=O)Cl
inactive: Potency [1] | Potency [2] | max response [16] 17% | Potency [3] | Potency [4] | Potency [20] | Potency [5] | Potency [6] | Potency [7] | Potency [8] | Potency [9] | Potency [10] | Potency [11] | Potency [17] | Potency [18] | Potency [14] | Potency [15]

CCOP(=S)(OCC)Oc1cc(Cl)c(Br)cc1Cl
inactive: Potency [1] | Potency [2] | max response [16] -15.7% | Potency [3] | Potency [4] | Potency [5] | Potency [6] | Potency [7] | Potency [8] | Potency [9] | Potency [10] | Potency [11] | Potency [17] | Potency [12] | Potency [13] | Potency [14] | Potency [15]
